Screening data: PubChem BioAssay, several laboratories
Mac1 fbg inh: inhibitors of human CD11b/CD18 binding to fibrinogen. P05107+P11215. K562 CD11b/CD18 adhesion to fibrinogen, ATPlite luminescence; Mn2+ added to activate the integrin. inhibition, % at 10 µM. 93,000 tested, 0.54% active. AID 1497;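 active = primary inhibition of 50% or more at 10 µM, then 40% or more on retest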
Target sequence (P05107 whole entry, looked up, other chains not shown): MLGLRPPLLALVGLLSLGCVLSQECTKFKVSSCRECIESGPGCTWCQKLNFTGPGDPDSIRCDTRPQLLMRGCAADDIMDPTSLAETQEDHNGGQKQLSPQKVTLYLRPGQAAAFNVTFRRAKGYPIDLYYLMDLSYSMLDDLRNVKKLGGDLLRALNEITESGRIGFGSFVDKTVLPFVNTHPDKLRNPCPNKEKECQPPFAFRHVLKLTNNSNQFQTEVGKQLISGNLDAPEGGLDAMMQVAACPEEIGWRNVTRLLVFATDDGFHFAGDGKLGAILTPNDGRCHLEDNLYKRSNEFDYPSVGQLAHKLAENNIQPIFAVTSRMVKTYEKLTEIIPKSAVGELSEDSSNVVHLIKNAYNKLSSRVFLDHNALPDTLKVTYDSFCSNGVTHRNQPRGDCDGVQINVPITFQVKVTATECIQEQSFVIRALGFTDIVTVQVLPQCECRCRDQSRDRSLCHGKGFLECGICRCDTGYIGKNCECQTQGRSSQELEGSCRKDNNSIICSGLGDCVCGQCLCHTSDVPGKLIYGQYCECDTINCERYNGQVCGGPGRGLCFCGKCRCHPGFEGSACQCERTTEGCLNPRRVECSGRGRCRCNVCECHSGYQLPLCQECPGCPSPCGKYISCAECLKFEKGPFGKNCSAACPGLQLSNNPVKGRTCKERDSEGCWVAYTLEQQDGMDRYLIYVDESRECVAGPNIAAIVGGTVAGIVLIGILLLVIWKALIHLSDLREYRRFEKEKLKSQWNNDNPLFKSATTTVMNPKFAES
E coli WT exp: growth inhibitors of E. coli BW25113 wild type; OD600 absorbance; growth inhibition, % at 100 µM; 98,000 tested, 0.15% active;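 active = growth inhibition above about 50% at one test dose, limit read from the data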;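 also: growth measured after 20 h incubation at 37 °C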
Cav32 inh: human Cav3.2 channel inhibition, primary screen; O95180; Cav3.2-expressing cells, Fluo-4 calcium fluorescence FDSS; hits give low values; B-score at 10 µM; 100,000 tested, 4% active; AID 449739;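 active = single-dose well whose peak fluorescence ratio is a statistical outlier from its plate by either plate-standardised score or position-corrected B-score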
CD11b adhes enh: increases human CD11b/CD18 adhesion to fibrinogen; activation, % at 10 µM; P05107+P11215; 93,000 tested, 0.07% active; AID 1499; K562 CD11b/CD18 adhesion to fibrinogen, ATPlite luminescence;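 active = 10 µM primary screen giving 50% or more activity, confirmed by 40% or more on retest at that dose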
* = called active by the depositor; / = not tested or not shown. The full list was thinned out, with hits kept by preference.

SMILES	Mac1 fbg inh	E coli WT exp	Cav32 inh	CD11b adhes enh
CCn1c(COc2ccccc2C)nnc1SCC(=O)Nc1cc(C)on1	-4	-17	0.06	-1
N#CCSc1nnc(COc2cccc3ccccc23)n1-c1ccccc1	26	-11	-4.6*	-6
Brc1ccc(-c2nnc3n2C2(CCCC2)Cc2ccccc2-3)o1	/	/	-1.8	/
CCN(C(=O)COC(=O)c1ccc(OCc2c(C)noc2C)cc1)c1ccccc1	2	-9	-0.92	-1
CCN(CCCNC(=O)C1CCC(=O)N1Cc1ccc(C)cc1)c1cccc(C)c1 (centres undefined)	/	-3	-3.4*	/
Cc1nonc1OCC(C)(COc1nonc1C)NC(=O)c1ccc(Cl)cc1	/	/	-4.2*	/
COc1cc(C(=O)Nc2ccc(N3CCOCC3)cc2)ccc1OCc1c(C)noc1C	-18	/	/	6
Clc1ccc(OCCCNCc2ccccc2)c(Br)c1	18	68*	-0.07	-2
COc1ccc(NC(=S)NC(NC(=O)c2cccc(Cl)c2)C(Cl)(Cl)Cl)c([N+](=O)[O-])c1 (centres undefined)	/	/	-4.9*	/
Cc1cc(C2=NNC(=NC3CC3)SC2)c(C)n1Cc1ccco1	75*	/	/	19
Cc1ccc(S(=O)(=O)N(C)c2ccc(C(=O)N3CCN(Cc4ccc5c(c4)OCO5)CC3)cc2)cc1	61*	-13	-3.2	-9
CCOC(=O)C1C(=O)NC(SC)=C(C#N)C1c1ccccc1F (centres undefined)	-6	2	-4.9*	1
COC(=O)[C@@H]1C[C@@]2(O)[C@@H](O)[C@@H](O)[C@@H](O)C[C@H]2N1C/C=C/c1ccccc1	/	/	1.5	/
N=c1c(-c2nc3ccccc3[nH]2)cc(C(=O)c2cccs2)nn1-c1ccc(Cl)cc1	/	/	0.47	/
Cc1ccc(N2CC(C(=O)NC3=NCCS3)CC2=O)cc1 (centres undefined)	-2	-6	-0.28	-3
CCOC(=O)c1sc(/N=C/c2c(C)[nH]n(-c3ccccc3)c2=O)c(C#N)c1C	28	-8	/	-1
CCn1nc([N+](=O)[O-])c(C(C#N)c2nc3cc(C(F)(F)F)ccc3s2)c(Cl)c1=O (centres undefined)	94*	1	-5.2*	-8
O=C(Nc1cccc(F)c1)N1CC=C(c2ccc(Cl)cc2)CC1	40	0	-7.4*	-1
Cc1ccc(NC(=O)CCCCCCCCCCC2COCCO2)c(C)c1 (centres undefined)	35	/	/	15
Cc1cccc(CN2[C@@H](CC(C)C)COCCS2(=O)=O)c1	/	/	-0.053	/
COc1ccc(COC[C@H](C)[C@H](O)[C@@H](C)[C@H]2OC(=O)[C@@H]2C)cc1	/	/	-0.88	/
C=CCNC(=O)N1C2=NC(C(=O)OC)=C(C(=O)OC)[C@@H]3N(Cc4ccccc4)c4ccccc4[C@]23C[C@H]1C(=O)OC	/	/	-1.6	/
C=CCN1C=CC(=C/C=C(/C#N)C(=O)OCC)C=C1	/	/	-6.4*	/
Cc1noc(C)c1COC(=O)c1cc(C)n(-c2ccccc2)c1C	/	-7	-4.9*	/
O=C(Nc1nc(-c2ccccc2)c(-c2ccccc2)o1)c1ccc(F)cc1	/	-9	-5.8*	/
SMILES	Mac1 fbg inh	E coli WT exp	Cav32 inh	CD11b adhes enh
CNc1nc(SCc2ccc(C)cc2)nc2c1CCCC2	/	-1	-6*	/
CCC(C)NC(=O)Cc1cn(C)c2ccccc12 (centres undefined)	1	1	1.1	-4
Cc1ccc(C(CC(=O)NCc2ccco2)c2ccc(OC(C)C)cc2)cc1 (centres undefined)	/	/	-5.1*	/
CCOC(=O)NC(=O)/C(C#N)=N\Nc1ccc(Cl)cc1	35	1	-5.1*	-3
CCCCCc1nnc(NC(=O)C(=O)OCC)s1	/	-5	-0.013	/
COc1ccc(-c2ccc(S(=O)(=O)n3nc(OC(=O)c4cccs4)cc3N)cc2)cc1	/	/	0.015	/
COc1cccc(NC(=O)CN2C(=O)COc3ccc(Cl)cc32)c1	-9	-3	-5.4*	-2
CCn1c(SCc2nc(-c3ccc(Cl)cc3)no2)nnc1-c1ccco1	58*	14	-2.7	-8
Cn1c(=O)c2[nH]c(-c3ccc(S(=O)(=O)O)cc3)nc2n(C)c1=O	/	/	0.32	/
CCc1ccc(C(=O)COC(=O)C(Cc2ccccc2)NC(=O)c2ccc(Cl)cc2)cc1 (centres undefined)	3	-14	-4.8*	5
Cc1nnc(NC(=O)CSc2nnc(Cc3ccccc3)n2-c2ccccc2)s1	-6	0	-1.8	0
